Test results as given in PubChem BioAssay (EPA / NIEHS).
Inconclusive results are not listed. The source holds several records for some structures; these can differ, active in one and inactive in another. Active and inactive are the calls of the source. The calls were made as follows: active = hit-call score of the fitted dose curve at least 0.9, where 1 is the maximum; inconclusive = response in the unintended direction; inactive = score below 0.9.

Tests used:
[1] = LTEA_HepaRG_LDH_cytotoxicity: Cytotoxicity Assessment in the Life Technologies and Expression Analysis (LTEA) Assay (AID 2283563)
In short: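 Human HepaRG hepatic cells are treated with test chemicals for 48 h at up to 100 uM in 0.5% DMSO. Cytotoxicity is scored from medium LDH against the vehicle control.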

[2] = ATG_XTT_Cytotoxicity: Cytotoxicity Assessment in the Attagene TRANS-FACTORIAL HepG2 Assay (AID 2283584)
In short: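 Transfect HepG2 with GAL4-UAS reporter units, dose compound, incubate 24 h, then measure viable cell number by XTT. Fit concentration response against DMSO baseline.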

[3] = TOX21_p53_BLA_p2_viability: Viability Assessment in the Tox21 HCT-116 p53 Agonism Beta-lactamase Assay, Phase 2 (AID 2283591);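 also: compound exposure lasted 16 h at 37 °C; actives lower the ATP signal meaning cytotoxicity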
In short: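 Cytotoxicity readout: CellTiter-Glo ATP luminescence, 30 min at room temperature, after the beta-lactamase read. Cells were HCT116 exposed 16 h at 37C to compounds pin-transferred at 217-fold dilution from DMSO stocks.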

[4] = target: Cellular tumor antigen p53 (Homo sapiens) (UniProt P04637); assay: TOX21_p53_BLA_p2_ratio: Tox21 HCT-116 p53 Agonism Beta-lactamase Assay, Ratio, Phase 2 (AID 2283592)
In short: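 Cleaved-to-uncleaved substrate ratio (460 vs 530 nm) measured in HCT116 cells with an inducible beta-lactamase reporter linked to p53 activity. Compounds incubated 16 h at 37C before 2 h room-temperature CCF4-AM loading.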

[5] = TOX21_p53_BLA_p3_viability: Viability Assessment in the Tox21 HCT-116 p53 Agonism Beta-lactamase Assay, Phase 3 (AID 2283593);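 also: cells exposed to compound for 16 h before reading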
In short: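 Cellular ATP was quantified by CellTiter-Glo luminescence, read after 30 min at room temperature. Beforehand, HCT116 cells (4000/well) received compound 5 h post-seeding, 217-fold diluted from DMSO, then incubated 16 h at 37C.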

[6] = target: Cellular tumor antigen p53 (Homo sapiens) (UniProt P04637); assay: TOX21_p53_BLA_p3_ratio: Tox21 HCT-116 p53 Agonism Beta-lactamase Assay, Ratio, Phase 3 (AID 2283596)
In short: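 Cells were seeded at 4000/well, rested 5 h at 37C, then dosed with DMSO compound solutions (217-fold dilution) for 16 h. CCF4-AM substrate was loaded for 2 h at room temperature, and the 460/530 nm emission ratio was fitted for gain of signal versus DMSO.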

[7] = TOX21_p53_BLA_p4_viability: Viability Assessment in the Tox21 HCT-116 p53 Agonism Beta-lactamase Assay, Phase 4 (AID 2283597);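 also: hits lower the luminescence signal meaning cytotoxicity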
In short: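 Viability is taken as cellular ATP: after 16 h compound exposure of HCT116 cells and a 2 h room-temperature CCF4-AM substrate step, CellTiter-Glo reagent is added and luminescence is measured 30 min later.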

[8] = target: Cellular tumor antigen p53 (Homo sapiens) (UniProt P04637); assay: TOX21_p53_BLA_p5_ratio: Tox21 HCT-116 p53 Agonism Beta-lactamase Assay, Ratio, Phase 5 (AID 2283599)
In short: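 Beta-lactamase reporter ratio (blue 460 nm over green 530 nm, 405 nm excitation) after 2 h CCF4-AM loading, in HCT-116 cells exposed 16 h at 37 C to compounds pinned at 217-fold dilution. Increases relative to DMSO baseline scored.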

[9] = TOX21_p53_BLA_p5_viability: Viability Assessment in the Tox21 HCT-116 p53 Agonism Beta-lactamase Assay, Phase 5 (AID 2283600)
In short: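 Viability is taken from cellular ATP content, measured by luciferase luminescence in the same wells after the beta-lactamase ratio read. Cells are seeded at 4000 per well and exposed to DMSO-dissolved compounds, diluted 217-fold, for 16 h.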

[10] = target: Cellular tumor antigen p53 (Homo sapiens) (UniProt P04637); assay: TOX21_p53_BLA_p4_ratio: Tox21 HCT-116 p53 Agonism Beta-lactamase Assay, Ratio, Phase 4 (AID 2283601)
In short: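 Signal is the blue/green (460nm/530nm) ratio of cleaved versus uncleaved CCF4-AM substrate, read after 2 h substrate loading. Cells were HCT116 carrying the p53-responsive beta-lactamase reporter, dosed 16 h at 37C, 5% CO2; CellTiter-Glo measured in parallel.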

[11] = Tanguay_ZF_120hpf_MORT_legacy: (Legacy) Oregon State University Tanguay Lab 120 Hour Post-fertilization zebrafish Assay for Mortality (AID 2283633)
In short: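 Mortality endpoint from a multiplexed whole-embryo zebrafish screen. Dechorionated wild-type embryos received compound at 6 hpf and remained under static exposure at 28C until 120 hpf, with death noted as a present/absent call.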

[12] = Tanguay_ZF_120hpf_YSE_legacy: (Legacy) Oregon State University Tanguay Lab 120 Hour Post-fertilization zebrafish Assay for Yolk Sac Edema (AID 2283634);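 as to AC50: actives raise the incidence of yolk sac edema above the DMSO baseline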
In short: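 Readout: presence or absence of yolk sac edema at 120 hpf, fitted upward against DMSO controls. Exposure ran statically from 6 hpf in dechorionated embryos kept at 28C.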

[13] = Tanguay_ZF_120hpf_AXIS_legacy: (Legacy) Oregon State University Tanguay Lab 120 Hour Post-fertilization zebrafish Assay for Body Axis Malformation (AID 2283635);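 as to AC50: potency for an increased fraction of larvae scored with body axis malformation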
In short: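 Static 6–120 hpf chemical exposure of dechorionated wild-type 5D zebrafish, one per well at 28C; morphology endpoint scored binary at 120 hpf relative to DMSO control.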

[14] = Tanguay_ZF_120hpf_SNOU_legacy: (Legacy) Oregon State University Tanguay Lab 120 Hour Post-fertilization zebrafish Assay for Snout Malformation (AID 2283637)
In short: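 Binary snout-malformation call at 120 hpf in wild-type 5D embryos, chorion removed by pronase, under static exposure from 6 hpf at 28C (0.64% DMSO). Embryos dying by 24 or 120 hpf excluded.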

[15] = Tanguay_ZF_120hpf_JAW_legacy: (Legacy) Oregon State University Tanguay Lab 120 Hour Post-fertilization zebrafish Assay for Jaw Malformation (AID 2283638);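 as to AC50: active means more embryos with jaw malformation than DMSO controls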
In short: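 Static waterborne exposure of dechorionated wild-type (Tropical 5D) zebrafish from 6 to 120 hpf at 28C, 0.64% DMSO vehicle; 5uM trimethyltin chloride served as positive control. Jaw morphology recorded as binary at 120 hpf.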

[16] = Tanguay_ZF_120hpf_OTIC_legacy: (Legacy) Oregon State University Tanguay Lab 120 Hour Post-fertilization zebrafish Assay for Otic Vesicle Malformation (AID 2283639)
In short: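 Binary scoring of otic vesicle defects at 120 hpf in zebrafish (Tropical 5D) held under static exposure at 28C, sealed and shaded, with final DMSO 0.64%. Embryos dying by 24 or 120 hpf excluded; fitted positively against DMSO.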

[17] = Tanguay_ZF_120hpf_PE_legacy: (Legacy) Oregon State University Tanguay Lab 120 Hour Post-fertilization zebrafish Assay for Pericardial Edema (AID 2283640);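 as to AC50: potency for increased incidence of pericardial edema versus DMSO baseline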
In short: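 Read-out is the presence or absence of pericardial edema at 120 hpf under brightfield, with gain of signal fitted against DMSO controls. Larvae (5D wild-type) were statically exposed at 28C with 0.64% final DMSO.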

[18] = Tanguay_ZF_120hpf_BRAI_legacy: (Legacy) Oregon State University Tanguay Lab 120 Hour Post-fertilization zebrafish Assay for Brain Malformation (AID 2283641)
In short: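 Brain malformation in Tropical 5D zebrafish was recorded as a binary endpoint after static compound exposure from early development to 120 hpf at 28C. Activity was analysed against DMSO as negative control.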

[19] = Tanguay_ZF_120hpf_SOMI_legacy: (Legacy) Oregon State University Tanguay Lab 120 Hour Post-fertilization zebrafish Assay for Somite Malformation (AID 2283647)
In short: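 5D WT zebrafish; chorion removed 4 hpf; 1 embryo/well from 6 hpf; static exposure to 120 hpf, 28C, 0.64% DMSO final. Endpoint: somite malformation, binary, brightfield. Mortality excluded.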

[20] = Tanguay_ZF_120hpf_EYE_legacy: (Legacy) Oregon State University Tanguay Lab 120 Hour Post-fertilization zebrafish Assay for Eye Malformation (AID 2283636);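 also: binary presence or absence of eye malformation scored by brightfield in 120 hpf larvae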
In short: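 Binary brightfield scoring of eye defects at 120 hpf after static exposure from 6 hpf of single pronase-dechorionated wild-type embryos (28C, 0.64% DMSO). Non-mortality endpoints omitted where embryos died; fit vs DMSO.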

Measured: AC50

Cellular tumor antigen p53 (Homo sapiens), sequence (P04637 whole entry, looked up): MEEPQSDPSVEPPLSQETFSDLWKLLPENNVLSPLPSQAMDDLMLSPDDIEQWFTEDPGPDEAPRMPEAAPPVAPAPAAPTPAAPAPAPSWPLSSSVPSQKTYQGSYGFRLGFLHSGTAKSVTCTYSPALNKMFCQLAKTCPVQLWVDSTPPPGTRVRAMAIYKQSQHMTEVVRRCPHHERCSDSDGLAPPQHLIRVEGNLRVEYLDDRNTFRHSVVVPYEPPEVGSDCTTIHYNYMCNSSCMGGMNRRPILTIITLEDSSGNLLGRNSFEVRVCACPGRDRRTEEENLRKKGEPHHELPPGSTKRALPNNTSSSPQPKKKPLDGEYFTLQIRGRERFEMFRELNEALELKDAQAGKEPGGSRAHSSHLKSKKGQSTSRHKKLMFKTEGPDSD

Cc1ccc(C(C)(C)C)c(O)c1
inactive: [1] | [2] | [3] | [4] | [5] | [6] | [8] | [9] | [10] | [11] | [12] | [13] | [14] | [15] | [16] | [17] | [18] | [19]
active: [7] 43.2 µM | [10] 69 µM

CCCC[C@H]1CN(CC2CCOCC2)C(=O)OC12CCN(C1(C)CCN(C(=O)c3c(C)ncnc3C)CC1)CC2
inactive: [1] | [2] | [4] | [5] | [6] | [7] | [8] | [9] | [10] | [11] | [12] | [13] | [20] | [14] | [15] | [16] | [17] | [18] | [19]

S=c1[nH]c2ccccc2s1
inactive: [1] | [2] | [3] | [4] | [5] | [6] | [7] | [8] | [10] | [11]
active: [12] 11.7 µM | [13] 36.7 µM | [20] 42.1 µM | [14] 40.7 µM | [15] 10.7 µM | [16] 11.2 µM | [17] 37.6 µM | [18] 40.7 µM | [19] 44.5 µM

Cc1occc(=O)c1O
inactive: [1] | [2] | [11] | [12] | [13] | [20] | [14] | [15] | [16] | [17] | [18] | [19]

O=C1O[C@H]([C@H](O)CO)C(O)=C1O
inactive: [1] | [2] | [3] | [4] | [5] | [6] | [7] | [8] | [10] | [11] | [12] | [13] | [20] | [15] | [18] | [19]

O=C(O)c1cccnc1
inactive: [1] | [2] | [11] | [12] | [13] | [20] | [14] | [15] | [16] | [17] | [18] | [19]

O=C1CCCCC1
inactive: [1] | [2] | [11] | [12] | [13] | [20] | [14] | [15] | [16] | [17] | [18] | [19]

CCCCCCCCCCCCCCCCO
inactive: [1] | [2] | [11] | [12] | [13] | [20] | [14] | [15] | [16] | [17] | [18] | [19]
